This note sets out measurements from publication PMC4336329 (PLoS ONE, 2015).

Screen size: about 310,000 compounds; about 14,000 (4.5%) showed an effect of 50% or more. Effects have a minus sign here. The list comes from a sample in which strong results are over-represented; it also holds similar structures and randomly drawn compounds.
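Note: peak tail current of the secondary pulse compared with the same well before compound.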

The target of this assay is human ether-à-go-go-related gene (hERG) potassium channel (human, UniProt Q12809). In words: primary screen, population patch clamp on CHO cells stably expressing hERG; higher = less effect of the substance.
Chain of human ether-à-go-go-related gene (hERG) potassium channel (Q12809 whole entry, looked up): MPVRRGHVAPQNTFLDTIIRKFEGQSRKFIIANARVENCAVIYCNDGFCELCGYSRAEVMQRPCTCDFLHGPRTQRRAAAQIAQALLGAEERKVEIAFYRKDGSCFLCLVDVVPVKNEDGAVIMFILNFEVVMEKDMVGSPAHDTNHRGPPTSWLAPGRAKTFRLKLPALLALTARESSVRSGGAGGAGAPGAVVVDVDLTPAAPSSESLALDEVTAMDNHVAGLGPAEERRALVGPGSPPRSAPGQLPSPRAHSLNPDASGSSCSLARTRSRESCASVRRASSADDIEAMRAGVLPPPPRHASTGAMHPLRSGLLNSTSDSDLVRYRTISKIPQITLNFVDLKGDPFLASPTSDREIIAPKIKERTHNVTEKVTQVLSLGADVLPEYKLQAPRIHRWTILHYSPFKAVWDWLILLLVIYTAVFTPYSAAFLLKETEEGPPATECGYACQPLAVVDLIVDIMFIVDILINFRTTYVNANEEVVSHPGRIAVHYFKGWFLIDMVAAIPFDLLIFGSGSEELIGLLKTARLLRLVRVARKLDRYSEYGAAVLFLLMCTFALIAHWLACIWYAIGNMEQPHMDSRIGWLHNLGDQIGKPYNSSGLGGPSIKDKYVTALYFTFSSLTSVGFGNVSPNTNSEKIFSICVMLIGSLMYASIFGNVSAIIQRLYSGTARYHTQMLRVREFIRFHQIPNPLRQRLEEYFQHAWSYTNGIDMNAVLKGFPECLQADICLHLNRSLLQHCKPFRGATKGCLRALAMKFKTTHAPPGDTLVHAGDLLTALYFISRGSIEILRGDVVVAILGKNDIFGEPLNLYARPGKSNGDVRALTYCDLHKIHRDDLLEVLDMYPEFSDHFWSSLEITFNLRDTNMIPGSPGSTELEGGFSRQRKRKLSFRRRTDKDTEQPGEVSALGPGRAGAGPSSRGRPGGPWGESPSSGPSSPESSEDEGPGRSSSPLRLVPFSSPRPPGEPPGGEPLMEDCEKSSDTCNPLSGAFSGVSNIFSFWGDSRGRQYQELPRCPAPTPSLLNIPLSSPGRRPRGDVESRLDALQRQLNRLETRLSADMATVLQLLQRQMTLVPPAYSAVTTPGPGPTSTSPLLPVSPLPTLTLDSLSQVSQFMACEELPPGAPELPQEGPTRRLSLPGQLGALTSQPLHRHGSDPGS
On to `C=CCOc1ccc(CNn2cn[nH]c2=S)cc1OCC`, for which the “hERG current change (%, negative = inhibition) at 10uM” value amounted to 12.7%.
For `CNC(=O)c1ccccc1NC(=O)C1CC(=O)N(c2ccc(OC)cc2)C1` (stereo not shown) the value was -12.3%; for `Cc1cc2nc3n(c2cc1C)CC1CC(C(=O)NCc2cccc(Br)c2)N(C)C31` (stereo not shown), -72.5%.
The value for `Clc1ccc2noc(-c3ccccc3)c2c1` was 7.67%; that for `CCOC(=O)N1CCC(NC(=O)c2oc3c(F)cccc3c2C)CC1` was -15.4%; that for `O=C(c1ccoc1)N1CCC(CO)(CCc2ccccc2)CC1` was -28.7%.
Consider `CCOC(=O)CSc1nnc(-c2ccoc2C)n1-c1ccc(OCC)cc1`, for which the “hERG current change (%, negative = inhibition) at 10uM” value is given as -66.5%.
For `Cc1ccc2cc3cc(C(=O)NCCCN4CCCC4)oc3nc2c1` the value was -15.5%; for `CCOC(=O)Cc1csc(NC(=O)c2ccc(S(=O)(=O)N3CCOCC3)cc2)n1`, -2.52%.
For the compound `c1cnc2ccc(C(c3nnnn3C3CCCC3)N3CCSCC3)cc2c1` (stereo not shown), the “hERG current change (%, negative = inhibition) at 10uM” value was determined as -3.72%.
For `Cc1cc(C(C)(C)C)c(OC(=O)[C@@H]2OC(c3ccccc3)=C[C@H]2c2ccccc2)c(C(C)(C)C)c1`, the “hERG current change (%, negative = inhibition) at 10uM” value is given as 7.58%.
On to `COc1ccc(CC(=O)NNC(=O)c2ccncc2)cc1`, for which the “hERG current change (%, negative = inhibition) at 10uM” value was 29.1%.
With `COc1ccc(-n2nc(C(=O)NCC(=O)NC(C)C)c3ccccc3c2=O)cc1`, the “hERG current change (%, negative = inhibition) at 10uM” value is given as 13.7%.
For `C=CCc1cc(C)ccc1OCC(O)CN1CCN(c2ccccc2)CC1` (stereo not shown) the value was -47.5%; for `CS(=O)(=O)c1ccc(C(=O)NCC(c2ccco2)N2CCCCC2)cc1` (stereo not shown), 18%; for `O=C(N/C(=C/c1ccc(Br)cc1)C(=O)N1CCOCC1)c1ccco1`, -24.1%.
For `COc1ccc(N2CC(C(=O)Nc3ccccc3C(=O)NCc3ccco3)CC2=O)cc1` (stereo not shown), the “hERG current change (%, negative = inhibition) at 10uM” value worked out at -42%.
The value for `Cn1c(Cn2c(=O)sc3ccccc32)nnc1SCc1ccccc1F` was -19.9%.
For `O=C(C1CCN(S(=O)(=O)c2ccc(-n3cnnn3)cc2)CC1)N1CCN(c2ccccc2)CC1` the value was -35.7%.
For `O=S(=O)(Oc1ccccc1C(=S)N1CCOCC1)c1ccc(Cl)cc1` the value was 3.56%.
As to `C/C(=N\NC(=O)CNC(=O)c1ccc2c(c1)OCCO2)c1ccco1`, the “hERG current change (%, negative = inhibition) at 10uM” value is 10.7%.
For `CCC1CCCCN1C(=O)CCc1nnc(C2CCCCC2)o1` (stereo not shown) the value was -55%; for `CN(C)S(=O)(=O)c1cccc(C(=O)NCc2ccco2)c1`, 10.7%.
For `Cc1ccc(S(=O)(=O)N2CCN(C(=O)CN3CCCC3)C2)cc1` the value was -6.28%; for `COc1ccc(Cl)cc1NC(=O)CN(C)C(=O)c1ccc(N2CCCCCC2)c([N+](=O)[O-])c1`, 5.32%; for `CCN(CC)S(=O)(=O)c1ccc2c(c1)nc(SCC(=O)NC1CC1)n2-c1ccccc1OC`, -56.2%.
In the case of `CC1CCCN(Cc2c(O)ccc3c(=O)c(-c4nc5ccccc5s4)c(N)oc23)C1` (stereo not shown), the “hERG current change (%, negative = inhibition) at 10uM” value was -0.886%.
For `CCn1c(SCC(=O)Nc2nc(C)c(C)s2)nnc1-c1ccco1` the value was -68.8%; for `COc1cc(NS(=O)(=O)c2ccc(N)cc2)nc(OC)n1`, 9.57%.
Take `Cn1c(Cc2csc(N)n2)nnc1SCC(=O)NCc1ccccc1`: the “hERG current change (%, negative = inhibition) at 10uM” value is reported as 1.12%.
`O=C(N/N=C/c1ccncc1)c1ccc(NS(=O)(=O)c2cccs2)cc1`: the “hERG current change (%, negative = inhibition) at 10uM” value is 8.88%.
For `Cc1nnsc1Sc1ccccc1C(=O)O`, the “hERG current change (%, negative = inhibition) at 10uM” value is recorded as 8.3%.
For `C[N+](C)(CC#Cc1ccccc1)CC(=O)c1ccc(Cl)cc1` the value was -28.3%.
On to `CC1(C)CC(C)(c2ccc(O)cc2O)N(c2cccc(Cl)c2)C(=S)N1` (stereo not shown), for which the “hERG current change (%, negative = inhibition) at 10uM” value is 2.04%.
For `Cc1nn(CC(N)=O)c(=O)c2ccccc12` the value was 10.6%; for `CCCn1nnc(NC(=O)COc2ccc(C3CCCCC3)cc2)n1`, -31.1%.
The value for `Cc1ccc(C(=O)N2CCN(c3ncc(C(F)(F)F)cc3Cl)CC2)s1` was -59.8%.
Turning to `O=C1COc2ccc(C(=O)CSc3nnc(NCc4ccccc4)s3)cc2N1`, the “hERG current change (%, negative = inhibition) at 10uM” value turned out to be -9.48%.
Regarding `CCOc1ccc(Nc2cc(C)nc3c(C)cccc23)cc1`, the “hERG current change (%, negative = inhibition) at 10uM” value was -45.6%.
`Cc1ccc2[nH]c(=O)c(CN(Cc3ccco3)C(=O)c3ccncc3)cc2c1`: the “hERG current change (%, negative = inhibition) at 10uM” value turned out to be -43.4%.
As for `COC(=O)c1nc2nc(C)cc(=O)n2[nH]1`, the “hERG current change (%, negative = inhibition) at 10uM” value is 20.2%.
The value for `CCCNC(=O)c1ccc2c(c1)ncn2-c1cc(C)cc(C)c1` was -55.1%.
The value for `CC(C)CN(C(=O)CSc1n[nH]c(-c2cccs2)n1)C1CCS(=O)(=O)C1` (stereo not shown) was -2.69%.
The value for `OCCC1CN(Cc2cccc(O)c2)CCN1CCc1ccccc1` (stereo not shown) was -24.4%; that for `COc1cccc(CC(=O)NCC2(N3CCCCC3)CCCCC2)c1` was 25%.
In the case of `Cc1ccc(C(=O)NCCN2CCOCC2)c(Cl)c1`, the “hERG current change (%, negative = inhibition) at 10uM” value is 5.79%.
For `O=C(CN1CCOCC1)N/N=C/c1ccc(-c2cccc(Cl)c2Cl)o1` the value was -73.4%; for `CSc1cccc(CN2CCC(Oc3ccc(C(=O)N4CCCCC4)cc3)CC2)c1`, -25.2%; for `NC(=O)NC(=O)CN1C(=O)NC(c2ccccc2)(c2ccccc2)C1=O`, 4.8%.
Consider `CCN(CC)CCOc1nnc(-c2ccc(C)cc2)c2ccccc12`, for which the “hERG current change (%, negative = inhibition) at 10uM” value is -67.7%.
The value for `O=[N+]([O-])c1cccc(CSC2=NCCN2S(=O)(=O)c2ccccc2)c1` was -6.78%; that for `Cc1cccc(C(=O)NC2CC3CCCC(C2)N3Cc2ccccc2)c1` (stereo not shown) was -40.9%; that for `O=C(Nc1nc2ccccc2[nH]1)c1ccc(Cl)c([N+](=O)[O-])c1` was 0.857%.
As to `CC1(C)Cc2c(sc3c2C(=O)N(c2ccccc2)C2=NCCN23)CS1.Cl`, the “hERG current change (%, negative = inhibition) at 10uM” value worked out at -5.58%.
The value for `CC(Sc1ccccc1)C(=O)Nc1ccc(N2CCOCC2)cc1` (stereo not shown) was -7.09%.
On to `COc1ccc2cc(C3=CC(=O)C[C@H](c4ccc5c(c4)OCO5)C3)ccc2c1`, for which the “hERG current change (%, negative = inhibition) at 10uM” value is recorded as 17.3%.
For `CC(C)Cc1nnc(NC(=O)CCC(=O)NC2CC2)s1` the value was 21.9%.
The value for `O=C(COC(=O)c1ccc(S(=O)(=O)N2CCCC2)cc1)Nc1ccc(F)cc1F` was 9.22%; that for `O=C1CCN(CCCc2ccccc2)CCN1[C@H](CO)Cc1ccccc1` was -40.6%; that for `O=C(OCCN1CCN(C2=NS(=O)(=O)c3ccccc32)CC1)c1cccc(Br)c1` was -68.6%.
In the case of `CC1CCN(CCOc2ccc(OCc3ccccc3)cc2)CC1.O=C(O)C(=O)O`, the “hERG current change (%, negative = inhibition) at 10uM” value is reported as -70.9%.
For the compound `CC(=O)c1ccc(-c2ccc(/C=C(/Sc3n[nH]c(C)n3)C(=O)O)o2)cc1`, the “hERG current change (%, negative = inhibition) at 10uM” value is given as -42.7%.
`Cc1nc2ccccc2n1C1CCN(Cc2nnnn2CCc2ccccc2)CC1.Cl`: the “hERG current change (%, negative = inhibition) at 10uM” value was -68.6%.
For `Cc1cccn2c(CN3CCCC(c4ccccc4)C3)c(C(=O)N3CCOCC3)nc12` (stereo not shown) the value was -68.7%; for `CN(CC(=O)Nc1ccccc1Cl)C(=O)COC(=O)c1cc([N+](=O)[O-])ccc1N1CCOCC1`, -44.4%; for `O=Cc1cn(Cc2ccccc2)nc1-c1cccnc1`, 7.48%.
For `CCOc1cc(NC(=O)c2ccccc2C)c(OCC)cc1NC(=O)C1=Cc2ccccc2OC1` the value was 9.99%; for `COc1cc2c(c3oc(=O)cc(CC(=O)O)c13)CCC(C)(C)O2`, -5.45%; for `CS(=O)(=O)N1CCN(C(=O)c2csc3ccccc23)CC1`, 2.35%.
The value for `Cc1ccc(S(=O)(=O)N(C)CC(=O)Nc2ccccc2)cc1` was -20%; that for `CCCN1C2CCCC1CC(NC(=S)Nc1cc(C)ccc1C)C2` (stereo not shown) was 11.6%.
In the case of `CC1CCN(c2nc(-c3cccnc3)nc3scc(-c4ccccc4)c23)CC1`, the “hERG current change (%, negative = inhibition) at 10uM” value is 15.4%.
Regarding `O=C(NCc1ccc(Cl)cc1)C1CCN(c2cnccn2)CC1`, the “hERG current change (%, negative = inhibition) at 10uM” value is on record as -59.9%.
Consider `CC1CCCC(C)N1CCCNC(=O)C1CCCN(c2ncnc3c2nc2n3CCCCC2)C1` (stereo not shown), for which the “hERG current change (%, negative = inhibition) at 10uM” value is listed as 8.21%.
For `C=CCCC(=O)NC1CC(C)(C)Cc2c1cnn2-c1ccc(OC)cc1` (stereo not shown), the “hERG current change (%, negative = inhibition) at 10uM” value came to -46%.
With `COc1cccc(C(=O)NC2CCCN(C3Cc4ccccc4C3)C2)c1OC` (stereo not shown), the “hERG current change (%, negative = inhibition) at 10uM” value is -41.7%.
In the case of `CC(C)CCCN1C(Nc2ccccc2)=NC[C@@H]1C`, the “hERG current change (%, negative = inhibition) at 10uM” value is -11.4%.
For `COc1ccc(Cc2nnc(SCC(=O)N3CCCC3)o2)cc1`, the “hERG current change (%, negative = inhibition) at 10uM” value is 2.54%.
For `O=C(C[n+]1cccc2ccccc21)c1ccc([N+](=O)[O-])cc1.[Br-]` the value was -72.4%; for `COc1cc(CN2CCCC(C(=O)Nc3ccccc3Oc3cccnc3)C2)ccc1F` (stereo not shown), -39%.
For the compound `Cc1ccc(C)c(OCc2cc(C(=O)N3CCN(c4cnccn4)CC3)no2)c1`, the “hERG current change (%, negative = inhibition) at 10uM” value is reported as -81.7%.
The value for `Cn1c(SCC(=O)NCc2ccco2)nc2ccccc2c1=O` was -23.6%; that for `CCCCC(=O)Nc1ncc2c(n1)CC(C)(C)CC2=O` was -5.63%; that for `N#Cc1cccc(Nc2c3c(nc4ccccc24)CCC3)c1` was -72.2%.
For `CCC(C(=O)O)n1nc(-c2ccccc2)c2cc(Cl)ccc21` (stereo not shown) the value was 13.8%.
For `Brc1cccc(CNc2nc3ccccc3n2CCN2CCCCC2)c1` the value was -67.8%; for `COc1ccccc1/C=N/NC(=O)COCC(=O)N/N=C/c1ccccc1OC`, 3.56%; for `Cc1ccc(S(=O)(=O)NCCC(=O)Nc2ccc(C)c(Cl)c2)cc1C`, -1.46%.
